# Results reported in article PMC7862700, “An all-to-all approach to the identification of sequence-specific readers for epigenetic DNA modifications on cytosine”.
# What was measured:
# Experiment in all cases: DAPPL (digital affinity profiling via proximity ligation, sequencing); 10 mM Tris-HCl pH 7.5, 50 mM NaCl, 1 mM DTT, 4% glycerol, room temperature, 30 min; GST-TFs on glutathione beads, 16-mer random dsDNA library, 0.1% formaldehyde crosslink after washing; high values mean tight binding
# FEV = molecular target: T1, FEV (Homo sapiens, UniProt Q99581 1-238); details: protein: recombinant; tags: N-terminal GST; dsDNA, one strand shown
# T1 sequence: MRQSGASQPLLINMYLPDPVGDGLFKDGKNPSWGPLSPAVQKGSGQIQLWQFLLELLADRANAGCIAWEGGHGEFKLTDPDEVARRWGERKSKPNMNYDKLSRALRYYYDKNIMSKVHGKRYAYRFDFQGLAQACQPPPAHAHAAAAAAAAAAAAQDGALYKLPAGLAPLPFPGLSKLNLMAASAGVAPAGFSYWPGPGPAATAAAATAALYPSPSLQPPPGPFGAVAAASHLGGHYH
# In short: (§1)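 In yeast, human transcription factors were expressed with a GST fusion, then pulled down on glutathione beads and given DNA barcodes. Pooled with a tag-only sample, they were exposed to 200 nmole of a 16-mer random double-stranded DNA library (Tris/NaCl/DTT/glycerol buffer, room temperature, 30 min), washed, crosslinked with 0.1% formaldehyde, proximity-ligated using BsaI/T4 ligase for 1 h at 37 °C, PCR-amplified and read on an Illumina NextSeq500. Each hexamer's frequency of reads for a factor, divided by the matching frequency for the tag-only sample, gives the binding signal.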
# ETV5 = ETV5 (Homo sapiens, UniProt P41161 1-510); details: protein: recombinant; tags: N-terminal GST; dsDNA, one strand shown
# Chain of ETV5 (P41161 whole entry): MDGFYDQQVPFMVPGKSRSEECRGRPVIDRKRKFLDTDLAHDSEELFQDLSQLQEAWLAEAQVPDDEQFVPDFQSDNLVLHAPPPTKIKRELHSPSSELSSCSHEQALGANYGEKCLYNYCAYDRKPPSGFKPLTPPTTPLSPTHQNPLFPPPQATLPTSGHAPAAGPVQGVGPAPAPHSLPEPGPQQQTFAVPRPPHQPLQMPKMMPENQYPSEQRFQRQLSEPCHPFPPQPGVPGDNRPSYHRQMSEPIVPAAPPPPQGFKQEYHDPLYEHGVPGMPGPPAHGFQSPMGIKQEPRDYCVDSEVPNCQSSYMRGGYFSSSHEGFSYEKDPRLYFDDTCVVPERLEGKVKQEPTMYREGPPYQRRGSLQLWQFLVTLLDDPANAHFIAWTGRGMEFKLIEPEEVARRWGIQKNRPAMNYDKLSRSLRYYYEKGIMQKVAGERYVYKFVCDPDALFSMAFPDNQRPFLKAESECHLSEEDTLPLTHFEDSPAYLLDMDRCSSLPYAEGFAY
# In short: as §1
# HSF1 = HSF1 (Homo sapiens, UniProt Q00613 1-529); details: protein: recombinant; tags: N-terminal GST; chain copies: 3; dsDNA, one strand shown
# Chain of HSF1 (Q00613 whole entry): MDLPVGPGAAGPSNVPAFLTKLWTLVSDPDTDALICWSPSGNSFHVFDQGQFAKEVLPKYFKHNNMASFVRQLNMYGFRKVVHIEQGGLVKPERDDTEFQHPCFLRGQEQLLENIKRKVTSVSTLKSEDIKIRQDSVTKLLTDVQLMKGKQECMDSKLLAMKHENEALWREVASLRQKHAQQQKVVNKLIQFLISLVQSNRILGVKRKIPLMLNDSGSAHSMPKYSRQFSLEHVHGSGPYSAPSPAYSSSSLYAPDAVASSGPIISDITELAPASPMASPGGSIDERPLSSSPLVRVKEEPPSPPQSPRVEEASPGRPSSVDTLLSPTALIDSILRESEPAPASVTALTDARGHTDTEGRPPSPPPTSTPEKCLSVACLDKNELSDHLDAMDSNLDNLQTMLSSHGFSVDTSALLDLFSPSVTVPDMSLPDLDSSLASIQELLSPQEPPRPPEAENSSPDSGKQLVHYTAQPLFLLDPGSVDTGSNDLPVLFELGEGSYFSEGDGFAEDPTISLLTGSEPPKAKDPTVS
# In short: as §1
# SPIC = molecular target: T2, SPIC (Homo sapiens, UniProt Q8N5J4 1-248); details: protein: recombinant; tags: N-terminal GST; dsDNA, one strand shown
# T2 sequence: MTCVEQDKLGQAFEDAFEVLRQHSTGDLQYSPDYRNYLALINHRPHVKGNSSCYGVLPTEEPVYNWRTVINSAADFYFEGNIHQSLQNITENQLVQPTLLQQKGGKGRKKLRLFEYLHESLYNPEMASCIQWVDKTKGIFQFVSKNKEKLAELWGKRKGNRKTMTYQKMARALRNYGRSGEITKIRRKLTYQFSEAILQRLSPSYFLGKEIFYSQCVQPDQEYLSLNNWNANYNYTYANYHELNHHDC
# In short: as §1
# ELF4 = ELF4 (Homo sapiens, UniProt Q99607 1-663); details: protein: recombinant; tags: N-terminal GST; dsDNA, one strand shown
# Chain of ELF4 (Q99607 whole entry): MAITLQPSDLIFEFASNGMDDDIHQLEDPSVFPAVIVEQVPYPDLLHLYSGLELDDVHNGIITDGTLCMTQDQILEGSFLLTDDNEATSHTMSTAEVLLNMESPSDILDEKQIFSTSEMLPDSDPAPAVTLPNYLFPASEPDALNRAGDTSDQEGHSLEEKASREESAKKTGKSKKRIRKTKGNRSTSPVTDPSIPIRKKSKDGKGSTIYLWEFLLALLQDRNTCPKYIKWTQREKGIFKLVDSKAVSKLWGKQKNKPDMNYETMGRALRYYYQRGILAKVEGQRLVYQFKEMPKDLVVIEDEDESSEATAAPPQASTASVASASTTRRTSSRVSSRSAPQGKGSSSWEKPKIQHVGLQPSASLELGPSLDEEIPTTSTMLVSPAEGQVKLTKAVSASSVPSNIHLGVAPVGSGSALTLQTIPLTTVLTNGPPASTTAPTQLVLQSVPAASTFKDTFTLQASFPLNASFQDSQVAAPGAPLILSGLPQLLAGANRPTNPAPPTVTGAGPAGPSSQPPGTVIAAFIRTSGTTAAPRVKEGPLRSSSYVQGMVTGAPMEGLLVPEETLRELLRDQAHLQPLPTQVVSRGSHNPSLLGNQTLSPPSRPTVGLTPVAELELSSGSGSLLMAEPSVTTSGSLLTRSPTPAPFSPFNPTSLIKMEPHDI
# In short: as §1
# ELK4 = molecular target: T3, ELK4 (Homo sapiens, UniProt P28324-2 1-405); details: protein: recombinant; tags: N-terminal GST; dsDNA, one strand shown
# T3 sequence: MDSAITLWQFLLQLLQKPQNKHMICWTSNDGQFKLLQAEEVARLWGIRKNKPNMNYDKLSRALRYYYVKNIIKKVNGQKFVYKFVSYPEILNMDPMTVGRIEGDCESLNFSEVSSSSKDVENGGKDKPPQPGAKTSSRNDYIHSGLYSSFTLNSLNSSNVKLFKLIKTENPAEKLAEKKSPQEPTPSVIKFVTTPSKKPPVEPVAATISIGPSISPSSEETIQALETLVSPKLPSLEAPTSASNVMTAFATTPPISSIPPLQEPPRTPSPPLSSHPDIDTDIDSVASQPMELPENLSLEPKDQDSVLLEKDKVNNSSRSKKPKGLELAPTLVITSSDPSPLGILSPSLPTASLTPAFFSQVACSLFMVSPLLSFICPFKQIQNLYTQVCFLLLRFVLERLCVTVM
# In short: as §1
# ETV2 = molecular target: T4, ETV2 (Homo sapiens, UniProt O00321 1-342); details: protein: recombinant; tags: N-terminal GST; dsDNA, one strand shown
# T4 sequence: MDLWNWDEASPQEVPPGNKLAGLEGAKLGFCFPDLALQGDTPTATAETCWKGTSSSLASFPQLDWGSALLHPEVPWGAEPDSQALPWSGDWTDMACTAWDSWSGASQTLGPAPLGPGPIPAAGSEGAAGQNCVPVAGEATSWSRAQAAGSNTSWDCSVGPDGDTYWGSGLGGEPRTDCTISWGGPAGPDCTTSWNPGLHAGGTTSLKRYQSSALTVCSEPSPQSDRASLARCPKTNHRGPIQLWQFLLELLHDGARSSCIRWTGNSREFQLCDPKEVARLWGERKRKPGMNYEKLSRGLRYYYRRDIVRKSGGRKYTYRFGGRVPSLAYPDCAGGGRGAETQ
# In short: as §1
# ELF3 = molecular target: T5, ELF3 (Homo sapiens, UniProt P78545 1-371); details: protein: recombinant; tags: N-terminal GST; dsDNA, one strand shown
# T5 sequence: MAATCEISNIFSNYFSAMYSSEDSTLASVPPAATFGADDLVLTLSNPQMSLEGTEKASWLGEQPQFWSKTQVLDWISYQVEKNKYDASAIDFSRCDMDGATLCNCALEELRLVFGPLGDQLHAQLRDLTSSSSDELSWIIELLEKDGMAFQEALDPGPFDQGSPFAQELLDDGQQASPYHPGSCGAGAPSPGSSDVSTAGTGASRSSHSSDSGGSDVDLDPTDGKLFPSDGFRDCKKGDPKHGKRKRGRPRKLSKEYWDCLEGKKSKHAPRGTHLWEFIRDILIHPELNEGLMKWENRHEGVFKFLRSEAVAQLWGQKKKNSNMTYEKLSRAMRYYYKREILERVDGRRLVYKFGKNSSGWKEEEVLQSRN
# In short: as §1
# CRX = CRX (Homo sapiens, UniProt O43186 1-299); details: protein: recombinant; tags: N-terminal GST; dsDNA, one strand shown
# Chain of CRX (O43186 whole entry): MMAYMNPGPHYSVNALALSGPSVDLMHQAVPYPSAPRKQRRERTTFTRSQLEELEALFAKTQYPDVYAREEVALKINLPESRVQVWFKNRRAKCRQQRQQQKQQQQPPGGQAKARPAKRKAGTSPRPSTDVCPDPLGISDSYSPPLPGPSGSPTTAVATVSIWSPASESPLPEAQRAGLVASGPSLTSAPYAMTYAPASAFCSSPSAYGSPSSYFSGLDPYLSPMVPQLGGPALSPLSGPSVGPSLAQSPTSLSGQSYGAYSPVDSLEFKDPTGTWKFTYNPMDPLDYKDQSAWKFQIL
# In short: as §1
# ETV1 = ETV1 (Homo sapiens, UniProt P50549 1-477); details: protein: recombinant; tags: N-terminal GST; dsDNA, one strand shown
# Chain of ETV1 (P50549 whole entry): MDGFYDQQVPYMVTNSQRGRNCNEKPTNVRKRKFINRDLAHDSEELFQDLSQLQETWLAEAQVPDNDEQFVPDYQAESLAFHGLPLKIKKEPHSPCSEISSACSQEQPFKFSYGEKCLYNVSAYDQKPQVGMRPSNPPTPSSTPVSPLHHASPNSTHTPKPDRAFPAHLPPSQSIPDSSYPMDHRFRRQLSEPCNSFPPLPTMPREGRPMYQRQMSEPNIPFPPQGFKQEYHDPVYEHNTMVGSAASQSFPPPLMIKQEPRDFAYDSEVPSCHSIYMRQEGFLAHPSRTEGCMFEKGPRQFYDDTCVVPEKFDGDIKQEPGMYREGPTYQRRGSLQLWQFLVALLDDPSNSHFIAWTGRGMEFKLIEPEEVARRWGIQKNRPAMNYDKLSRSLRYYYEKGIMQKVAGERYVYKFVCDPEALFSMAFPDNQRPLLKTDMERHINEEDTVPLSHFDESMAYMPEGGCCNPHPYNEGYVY
# In short: as §1
# ERF = molecular target: T6, ERF (Homo sapiens, UniProt P50548 1-548); details: protein: recombinant; tags: N-terminal GST; dsDNA, one strand shown
# T6 sequence: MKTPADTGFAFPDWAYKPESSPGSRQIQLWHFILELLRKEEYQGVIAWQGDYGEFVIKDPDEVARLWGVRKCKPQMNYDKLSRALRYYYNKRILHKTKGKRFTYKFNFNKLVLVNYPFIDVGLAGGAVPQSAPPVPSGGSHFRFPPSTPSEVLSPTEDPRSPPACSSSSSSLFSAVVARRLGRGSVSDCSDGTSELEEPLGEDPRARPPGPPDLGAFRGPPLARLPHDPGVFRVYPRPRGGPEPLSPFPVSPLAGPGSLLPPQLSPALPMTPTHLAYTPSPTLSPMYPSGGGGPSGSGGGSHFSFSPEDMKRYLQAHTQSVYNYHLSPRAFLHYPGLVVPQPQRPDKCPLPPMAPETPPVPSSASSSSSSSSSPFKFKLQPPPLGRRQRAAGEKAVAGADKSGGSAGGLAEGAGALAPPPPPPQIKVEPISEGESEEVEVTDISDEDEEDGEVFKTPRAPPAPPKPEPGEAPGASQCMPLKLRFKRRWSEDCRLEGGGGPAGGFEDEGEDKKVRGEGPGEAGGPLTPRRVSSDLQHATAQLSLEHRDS
# In short: as §1
# ETV3L = molecular target: T7, ETV3L (Homo sapiens, UniProt Q6ZN32 1-361); details: protein: recombinant; tags: N-terminal GST; dsDNA, one strand shown
# T7 sequence: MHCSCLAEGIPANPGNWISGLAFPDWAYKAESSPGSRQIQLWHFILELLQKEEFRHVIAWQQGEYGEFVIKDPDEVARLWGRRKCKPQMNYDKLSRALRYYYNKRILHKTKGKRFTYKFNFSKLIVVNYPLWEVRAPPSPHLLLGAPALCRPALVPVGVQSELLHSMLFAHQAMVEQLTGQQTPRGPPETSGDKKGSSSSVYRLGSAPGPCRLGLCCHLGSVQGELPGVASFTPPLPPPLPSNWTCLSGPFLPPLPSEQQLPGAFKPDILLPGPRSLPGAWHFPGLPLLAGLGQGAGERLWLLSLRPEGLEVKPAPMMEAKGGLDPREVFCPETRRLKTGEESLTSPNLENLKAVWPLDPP
# In short: as §1
# ETS2 = molecular target: T8, ETS2 (Homo sapiens, UniProt P15036 1-469); details: protein: recombinant; tags: N-terminal GST; dsDNA, one strand shown
# T8 sequence: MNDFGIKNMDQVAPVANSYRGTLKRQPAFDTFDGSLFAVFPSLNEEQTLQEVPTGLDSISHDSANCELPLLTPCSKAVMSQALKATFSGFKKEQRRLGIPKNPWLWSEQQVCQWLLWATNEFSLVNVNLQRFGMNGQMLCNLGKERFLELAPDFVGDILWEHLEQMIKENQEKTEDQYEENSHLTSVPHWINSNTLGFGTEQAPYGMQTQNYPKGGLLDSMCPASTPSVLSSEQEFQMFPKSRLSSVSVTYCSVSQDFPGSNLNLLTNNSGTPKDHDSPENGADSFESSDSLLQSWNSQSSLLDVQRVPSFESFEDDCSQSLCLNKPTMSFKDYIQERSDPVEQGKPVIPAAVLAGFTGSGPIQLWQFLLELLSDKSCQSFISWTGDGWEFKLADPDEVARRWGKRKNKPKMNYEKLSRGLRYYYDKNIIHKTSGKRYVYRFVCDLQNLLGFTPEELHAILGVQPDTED
# In short: as §1
# SPDEF = molecular target: T9, SPDEF (Homo sapiens, UniProt O95238 1-335); details: protein: recombinant; tags: N-terminal GST; dsDNA, one strand shown
# T9 sequence: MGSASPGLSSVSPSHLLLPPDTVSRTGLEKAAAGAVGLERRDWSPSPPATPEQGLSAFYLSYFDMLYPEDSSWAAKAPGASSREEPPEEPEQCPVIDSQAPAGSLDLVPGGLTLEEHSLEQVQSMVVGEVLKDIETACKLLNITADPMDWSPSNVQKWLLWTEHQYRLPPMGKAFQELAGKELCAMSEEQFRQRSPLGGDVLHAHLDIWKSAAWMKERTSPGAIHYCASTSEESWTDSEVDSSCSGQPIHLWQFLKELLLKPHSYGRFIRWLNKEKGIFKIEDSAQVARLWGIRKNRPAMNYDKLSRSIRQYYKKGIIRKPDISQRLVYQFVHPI
# In short: as §1
# ETV7 = molecular target: T10, ETV7 (Homo sapiens, UniProt Q9Y603 1-341); details: protein: recombinant; tags: N-terminal GST; dsDNA, one strand shown
# T10 sequence: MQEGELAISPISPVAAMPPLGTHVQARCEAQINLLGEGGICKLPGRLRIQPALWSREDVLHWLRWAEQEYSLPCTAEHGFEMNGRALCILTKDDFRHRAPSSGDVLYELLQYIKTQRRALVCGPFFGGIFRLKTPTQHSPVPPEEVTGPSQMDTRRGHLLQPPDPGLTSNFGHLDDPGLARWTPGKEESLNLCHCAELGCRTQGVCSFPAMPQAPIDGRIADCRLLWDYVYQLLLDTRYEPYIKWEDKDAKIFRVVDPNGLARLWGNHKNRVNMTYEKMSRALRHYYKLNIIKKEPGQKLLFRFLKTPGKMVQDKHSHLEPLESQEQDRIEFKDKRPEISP
# In short: as §1
# ELF5 = molecular target: T11, ELF5 (Homo sapiens, UniProt Q9UKW6-2 1-255); details: protein: recombinant; tags: N-terminal GST; dsDNA, one strand shown
# T11 sequence: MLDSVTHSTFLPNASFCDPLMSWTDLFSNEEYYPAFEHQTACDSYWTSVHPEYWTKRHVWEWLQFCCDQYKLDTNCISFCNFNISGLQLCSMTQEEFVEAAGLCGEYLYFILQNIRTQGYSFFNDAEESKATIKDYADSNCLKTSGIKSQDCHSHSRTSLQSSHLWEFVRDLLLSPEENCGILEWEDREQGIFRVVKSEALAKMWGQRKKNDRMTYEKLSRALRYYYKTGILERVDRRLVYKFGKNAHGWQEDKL
# In short: as §1
# ETV3 = molecular target: T12, ETV3 (Homo sapiens, UniProt P41162-2 1-143); details: protein: recombinant; tags: N-terminal GST; dsDNA, one strand shown
# T12 sequence: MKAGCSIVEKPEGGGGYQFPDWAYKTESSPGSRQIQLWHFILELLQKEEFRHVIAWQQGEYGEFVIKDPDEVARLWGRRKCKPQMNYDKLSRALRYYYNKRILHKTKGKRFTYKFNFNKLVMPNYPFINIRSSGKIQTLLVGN
# In short: as §1
# ETV6 = ETV6 (Homo sapiens, UniProt P41212 1-452); details: protein: recombinant; tags: N-terminal GST; dsDNA, one strand shown
# Chain of ETV6 (P41212 whole entry): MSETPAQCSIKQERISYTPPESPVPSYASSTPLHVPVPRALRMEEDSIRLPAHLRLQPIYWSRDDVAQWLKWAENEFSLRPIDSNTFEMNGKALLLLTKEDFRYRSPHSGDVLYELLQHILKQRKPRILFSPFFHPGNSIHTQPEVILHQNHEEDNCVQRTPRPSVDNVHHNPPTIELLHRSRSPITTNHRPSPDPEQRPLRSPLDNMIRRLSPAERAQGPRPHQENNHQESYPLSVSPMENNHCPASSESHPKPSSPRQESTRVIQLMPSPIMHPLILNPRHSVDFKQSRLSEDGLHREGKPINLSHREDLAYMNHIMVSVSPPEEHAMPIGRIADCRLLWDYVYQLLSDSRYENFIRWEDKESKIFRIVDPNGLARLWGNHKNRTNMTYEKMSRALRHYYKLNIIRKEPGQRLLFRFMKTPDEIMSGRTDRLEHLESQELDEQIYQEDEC
# In short: as §1
sequence,measurement,setting,value
GACCTT,binding signal,FEV,"1.6 fold enrichment (6-mer frequency, TF over GST control)"
same,binding signal,ETV5,"1.55 fold enrichment (6-mer frequency, TF over GST control)"
same,binding signal,HSF1,"1.52 fold enrichment (6-mer frequency, TF over GST control)"
same,binding signal,SPIC,"1.74 fold enrichment (6-mer frequency, TF over GST control)"
same,binding signal,ELF4,"1.73 fold enrichment (6-mer frequency, TF over GST control)"
same,binding signal,ELK4,"1.61 fold enrichment (6-mer frequency, TF over GST control)"
same,binding signal,ETV2,"1.63 fold enrichment (6-mer frequency, TF over GST control)"
same,binding signal,ELF3,"1.49 fold enrichment (6-mer frequency, TF over GST control)"
same,binding signal,CRX,"1.31 fold enrichment (6-mer frequency, TF over GST control)"
same,binding signal,ETV1,"1.48 fold enrichment (6-mer frequency, TF over GST control)"
same,binding signal,ERF,"1.5 fold enrichment (6-mer frequency, TF over GST control)"
same,binding signal,ETV3L,"1.64 fold enrichment (6-mer frequency, TF over GST control)"
same,binding signal,ETS2,"1.49 fold enrichment (6-mer frequency, TF over GST control)"
same,binding signal,SPDEF,"1.66 fold enrichment (6-mer frequency, TF over GST control)"
same,binding signal,ETV7,"1.41 fold enrichment (6-mer frequency, TF over GST control)"
same,binding signal,ELF5,"1.62 fold enrichment (6-mer frequency, TF over GST control)"
same,binding signal,ETV3,"1.5 fold enrichment (6-mer frequency, TF over GST control)"
same,binding signal,ETV6,"1.5 fold enrichment (6-mer frequency, TF over GST control)"
